Measured values as given in PubChem BioAssay.
The source made the active and inactive calls.

Legend:
[1] = binders of probe aFSTL3 on microarray, primary screen, stem cell growth factor project, biochemical, small-molecule microarray, fluorescence 635/667 (AID 1064); conditions: higher = more signal;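 also: measures binding of the biotinylated anti-FSTL3 antibody to printed compounds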
[2] = binders from COS7 lysate, DM2A8 probe, primary screen, torsin A project, cell lysate, small-molecule microarray, fluorescence 635/667 (AID 1065); conditions: higher = more signal, COS7 lysate expressing mutant human TOR1A
[3] = binders of probe aFGF2 on microarray, primary screen, stem cell growth factor project, biochemical, small-molecule microarray, fluorescence 635/667 (AID 1067); conditions: higher = more signal;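 also: measures binding of biotinylated aFGF2 protein to printed compounds on slides; z-score merges feature fluorescence and signal-to-noise across triplicate slides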
[4] = binders of probe aFGF10 on microarray, primary screen, stem cell growth factor project, biochemical, small-molecule microarray, fluorescence 635/667 (AID 1071); conditions: higher = more signal;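 also: score merges 667 nm spot intensity and signal to noise from triplicate slides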
[5] = biological target: Neurogenic locus notch homolog protein 2 (Homo sapiens) (UniProt Q04721); assay: Notch2 binders on small-molecule microarrays, primary screen, biochemical, small-molecule microarray, 635 nm fluorescence, stem cell growth factors (AID 1073); conditions: Notch2 binding, higher = more signal
Neurogenic locus notch homolog protein 2 (Homo sapiens), sequence (Q04721 whole entry, looked up, canonical isoform): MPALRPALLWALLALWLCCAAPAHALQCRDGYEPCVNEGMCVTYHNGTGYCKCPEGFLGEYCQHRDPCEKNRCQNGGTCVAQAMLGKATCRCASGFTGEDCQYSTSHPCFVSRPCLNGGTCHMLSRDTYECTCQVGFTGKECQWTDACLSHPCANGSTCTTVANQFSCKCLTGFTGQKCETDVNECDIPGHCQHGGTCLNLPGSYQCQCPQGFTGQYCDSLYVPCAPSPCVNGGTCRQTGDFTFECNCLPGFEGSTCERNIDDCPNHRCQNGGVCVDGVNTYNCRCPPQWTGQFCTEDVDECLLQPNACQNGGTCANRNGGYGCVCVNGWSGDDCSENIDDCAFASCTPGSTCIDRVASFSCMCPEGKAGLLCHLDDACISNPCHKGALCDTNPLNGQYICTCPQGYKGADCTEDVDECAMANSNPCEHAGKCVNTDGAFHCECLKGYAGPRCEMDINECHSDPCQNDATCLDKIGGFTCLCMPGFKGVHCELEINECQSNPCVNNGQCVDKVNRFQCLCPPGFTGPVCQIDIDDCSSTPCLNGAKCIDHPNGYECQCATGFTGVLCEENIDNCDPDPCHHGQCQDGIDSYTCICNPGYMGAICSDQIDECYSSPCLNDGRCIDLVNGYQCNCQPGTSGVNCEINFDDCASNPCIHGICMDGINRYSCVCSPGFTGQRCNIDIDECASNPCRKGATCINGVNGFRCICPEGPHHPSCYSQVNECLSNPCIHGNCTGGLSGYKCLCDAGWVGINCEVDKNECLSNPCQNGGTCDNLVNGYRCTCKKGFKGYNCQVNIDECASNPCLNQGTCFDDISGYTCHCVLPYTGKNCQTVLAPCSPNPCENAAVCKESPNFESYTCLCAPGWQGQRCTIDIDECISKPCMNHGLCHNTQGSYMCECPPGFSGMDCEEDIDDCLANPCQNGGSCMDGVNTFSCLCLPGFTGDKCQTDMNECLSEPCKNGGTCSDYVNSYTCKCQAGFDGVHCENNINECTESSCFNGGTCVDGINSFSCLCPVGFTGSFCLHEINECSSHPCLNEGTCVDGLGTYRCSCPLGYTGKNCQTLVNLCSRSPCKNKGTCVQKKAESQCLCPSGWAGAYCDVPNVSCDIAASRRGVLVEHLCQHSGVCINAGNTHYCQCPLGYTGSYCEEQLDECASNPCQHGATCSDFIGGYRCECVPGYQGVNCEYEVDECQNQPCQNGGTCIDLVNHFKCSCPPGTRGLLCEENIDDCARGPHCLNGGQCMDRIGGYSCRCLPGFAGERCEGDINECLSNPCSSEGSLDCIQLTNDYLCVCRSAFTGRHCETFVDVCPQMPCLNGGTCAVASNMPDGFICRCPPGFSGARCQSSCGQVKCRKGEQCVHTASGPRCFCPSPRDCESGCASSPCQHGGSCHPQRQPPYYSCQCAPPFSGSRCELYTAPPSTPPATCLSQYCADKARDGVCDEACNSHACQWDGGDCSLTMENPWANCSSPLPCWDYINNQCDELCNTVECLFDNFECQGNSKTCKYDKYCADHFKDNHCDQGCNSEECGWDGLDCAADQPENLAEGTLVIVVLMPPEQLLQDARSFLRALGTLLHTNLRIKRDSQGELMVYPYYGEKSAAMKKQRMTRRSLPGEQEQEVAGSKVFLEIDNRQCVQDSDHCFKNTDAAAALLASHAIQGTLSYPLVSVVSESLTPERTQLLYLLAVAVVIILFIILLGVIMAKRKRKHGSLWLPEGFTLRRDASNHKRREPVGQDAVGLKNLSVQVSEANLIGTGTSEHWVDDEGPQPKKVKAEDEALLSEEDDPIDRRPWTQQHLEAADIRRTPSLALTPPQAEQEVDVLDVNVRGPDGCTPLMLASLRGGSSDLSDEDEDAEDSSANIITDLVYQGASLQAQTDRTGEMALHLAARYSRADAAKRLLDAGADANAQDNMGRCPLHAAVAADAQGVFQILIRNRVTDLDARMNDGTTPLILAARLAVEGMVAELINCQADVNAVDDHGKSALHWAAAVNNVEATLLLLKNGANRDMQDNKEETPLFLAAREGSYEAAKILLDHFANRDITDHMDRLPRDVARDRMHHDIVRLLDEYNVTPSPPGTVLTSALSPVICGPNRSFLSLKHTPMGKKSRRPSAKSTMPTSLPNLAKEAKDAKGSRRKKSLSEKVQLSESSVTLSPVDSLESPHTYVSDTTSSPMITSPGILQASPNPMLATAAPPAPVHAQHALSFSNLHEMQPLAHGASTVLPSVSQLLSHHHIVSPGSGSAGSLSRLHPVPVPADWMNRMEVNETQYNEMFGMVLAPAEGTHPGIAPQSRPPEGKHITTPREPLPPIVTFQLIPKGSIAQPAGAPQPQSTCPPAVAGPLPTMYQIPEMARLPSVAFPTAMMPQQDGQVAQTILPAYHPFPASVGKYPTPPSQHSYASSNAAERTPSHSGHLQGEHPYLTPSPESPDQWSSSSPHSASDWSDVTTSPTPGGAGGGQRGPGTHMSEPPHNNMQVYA

[6] = biological target: Pro-neuregulin-1, membrane-bound isoform (Homo sapiens) (UniProt Q02297); assay: NRG1 binders on small-molecule microarrays, primary screen, psychiatric disease protein project, biochemical, small-molecule microarray, fluorescence 635/667 (AID 1075); conditions: NRG1 binding, 635 nm fluorescence, higher = more signal;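 also: score combines 667 nm spot fluorescence with signal to noise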
Pro-neuregulin-1, membrane-bound isoform (Homo sapiens), sequence (Q02297 whole entry, looked up, the tested form may be a part, canonical isoform): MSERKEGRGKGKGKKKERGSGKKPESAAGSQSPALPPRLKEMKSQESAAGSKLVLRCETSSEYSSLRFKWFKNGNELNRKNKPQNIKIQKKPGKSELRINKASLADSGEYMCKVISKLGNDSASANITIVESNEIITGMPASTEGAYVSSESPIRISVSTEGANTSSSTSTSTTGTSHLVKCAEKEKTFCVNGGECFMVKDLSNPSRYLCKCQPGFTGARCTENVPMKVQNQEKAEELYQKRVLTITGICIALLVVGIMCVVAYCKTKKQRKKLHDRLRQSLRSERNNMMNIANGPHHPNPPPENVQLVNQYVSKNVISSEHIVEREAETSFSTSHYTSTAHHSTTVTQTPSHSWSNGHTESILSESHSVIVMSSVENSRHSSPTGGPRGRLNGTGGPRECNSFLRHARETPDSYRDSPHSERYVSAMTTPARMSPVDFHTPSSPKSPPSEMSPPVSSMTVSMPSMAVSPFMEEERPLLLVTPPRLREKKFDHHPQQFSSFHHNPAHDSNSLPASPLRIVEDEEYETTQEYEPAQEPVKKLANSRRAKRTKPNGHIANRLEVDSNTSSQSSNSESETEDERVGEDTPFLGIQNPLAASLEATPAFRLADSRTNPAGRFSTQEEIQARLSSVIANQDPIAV

[7] = test system: Neuregulin-1 EGF-like domain; assay: binders of neuregulin-1 EGF-like domain, primary screen, biochemical, small-molecule microarray, 635 nm fluorescence (AID 1081); conditions: small-molecule microarray binding, higher = more signal;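 also: binding of the protein to compounds printed on small-molecule microarray slides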
[8] = FRG1 promoter luciferase signal modulators, primary screen, FRG1 inhibition for FSHD, cell-based, C2C12 myotubes, firefly/Renilla luciferase, luminescence (AID 1084); conditions: higher = more signal, called active from +8 up or from −8 down
[9] = binders of probe aFST on microarray, primary screen, stem cell growth factor project, biochemical, small-molecule microarray, fluorescence 635/667 (AID 1086); conditions: higher = more signal;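 also: score merges 667 nm fluorescence with signal-to-noise of each printed compound spot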
[10] = binders of probe aHhip on microarray, primary screen, stem cell growth factor project, biochemical, small-molecule microarray, fluorescence 635/667 (AID 1087); conditions: higher = more signal;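 also: score merges spot fluorescence at 667nm with spot signal to noise ratio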

| SMILES | composite z-score [1] | composite z-score [2] | composite z-score [3] | composite z-score [4] | composite z-score [5] | composite z-score [6] | composite z-score [7] | z-score [8] | composite z-score [9] | composite z-score [10] |
| --- | --- | --- | --- | --- | --- | --- | --- | --- | --- | --- |
| COCCOC(=O)N1C(=O)[C@@]2(c3cc(C#CC4(O)CCCCCC4)ccc31)[C@H](C(=O)Nc1nc3ccccc3s1)[C@H]1C(=O)O[C@H](c3ccccc3)[C@H](c3ccccc3)N1[C@@H]2c1ccccc1OCCO | 0.184 | 1.29 | -0.0503 | 0.94 | 1 | 1.54 | 1.29 | 1.86 (inactive) | 0.461 | -0.0618 |
| C#CCN1[C@@H](Cc2ccc(O)cc2)C(=O)O[C@H](Cc2ccccc2)[C@@H]1/C=C/C1CC1 | -0.353 | 0.336 | -0.142 | 0.199 | -0.586 | -0.37 | 0.207 | -3.33 (inactive) | 0.0959 | -0.279 |
| O=C(CS)NCCCCCNC(=O)[C@H]1C[C@H]2C(=O)NCC(=O)N2[C@H]1c1cccc(OCCO)c1 | 0.656 | -0.498 | -0.0579 | -0.461 | -1.2 | 1.33 | 0.375 | 3.3 (inactive) | -0.793 | -0.176 |
| CO[C@H]1O[C@H](CO)[C@@H](OC(=O)Nc2ccc(Br)cc2)[C@@H]2OC(=O)[C@H](Cc3cccc(Br)c3)C/C=C/C[C@@H](Cc3cccc(Br)c3)C(=O)O[C@@H]12 | -0.0675 | -0.0034 | -0.135 | 0.0489 | 0.0333 | 0.72 | 1.05 | 1.3 (inactive) | 0.388 | 0.315 |
| CCOC(=O)C1=CC[C@@H](c2ccccc2)N(S(=O)(=O)c2ccc(C)cc2)[C@H]1c1ccc(CC)cc1 | 0.114 | -0.0251 | -0.0056 | 0.421 | 1.4 | 0.863 | 1.06 | -3.16 (inactive) | 0.762 | -0.0618 |
| C=CCNC(=O)[C@H]1[C@@H]2C(=O)O[C@@H](c3ccccc3)[C@@H](c3ccccc3)N2[C@@H](c2ccc(OCCO)cc2)[C@]12C(=O)Nc1ccc(C#CCC(C(=O)OC)C(=O)OC)cc12 | -0.378 | 0.632 | 0.0501 | 0.441 | 1.17 | 1.17 | 1.18 | 0.0693 (inactive) | 0.452 | 0.0373 |
| COCCOC(=O)N1C(=O)[C@@]2(c3ccccc31)[C@H](c1ccc(OCCO)cc1)N1[C@H](c3ccccc3)[C@H](c3ccccc3)OC(=O)[C@H]1[C@@H]2C(=O)N1CCc2cc(OC)c(OC)cc2C1 | -0.128 | 0.974 | 0.123 | 1.15 | 1.33 | 1.29 | 1.28 | -1.82 (inactive) | 0.799 | 0.176 |
| CC(C)(C)OC(=O)CC[C@@]1(C(=O)N2CCCCC2)N=C(c2ccc(OCCCO)cc2)O[C@@H]1c1ccccc1 | 0.249 | 0.615 | 0.171 | 0.783 | 1.68 | 1.72 | 1.23 | -3.24 (inactive) | 1.12 | -0.0618 |
| O=C1NC(=O)C2C1C=CC(C(O)C1CC=CCC1)N2Nc1ccccn1 (stereo not given) | 0.0882 | 0.922 | 0.135 | 0.938 | 1.2 | -0.0625 | 1.11 | 0.845 (inactive) | 0.324 | -0.445 |
| C=CCNC(=O)[C@@H]1[C@H]2C(=O)O[C@H](c3ccccc3)[C@H](c3ccccc3)N2[C@H](c2ccc(OCCO)cc2)[C@@]12C(=O)N(C(=O)OCCOC)c1ccc(C#CCNC(N)=O)cc12 | 0.204 | 0.672 | -0.0502 | 0.399 | 1.25 | 0.748 | 1.1 | 0.635 (inactive) | 0.798 | -0.0994 |
| COC(=O)C[C@H]1O[C@@H](CCc2ccccc2)[C@@H](C)[C@@H]1[Si](C)(C)c1ccc(OC)cc1 | -0.136 | -0.724 | -0.17 | -0.318 | -0.514 | -0.553 | -0.743 | -0.149 (inactive) | -0.165 | -0.137 |
| COC(=O)[C@@]1(Cc2ccc(F)cc2)[C@H]2c3cc(C(=O)N(C)C)n(Cc4ccc(C)o4)c3C[C@H]2CN1C(=O)c1ccccc1 | 2.58 | 3.31 | 0.62 | 0.0793 | 0.0386 | 1.8 | 1.13 | 0.626 (inactive) | 2.31 | 0.683 |
| O=C(O)[C@@]1(CCS(=O)(=O)c2ccccc2)N=C(c2ccc(OCCCO)cc2)O[C@H]1c1ccccc1 | 0.132 | -0.0272 | 0.0654 | -0.029 | 0.604 | 1.62 | 1.06 | 2.18 (inactive) | 0.38 | -0.0994 |
| C=C(CCCC)/C(=C/C[C@@H](OC(C)=O)c1ccccc1OCCO)c1cc(C(=O)OC)ccc1OC | 0.0248 | -0.0044 | -0.0996 | 0.187 | -0.659 | -0.0693 | -0.0487 | 0.549 (inactive) | -0.38 | -0.271 |
| CC(=O)n1cc(C(O)C2C=CC3C(=O)NC(=O)C3N2Nc2ccccn2)c2ccccc21 (stereo not given) | 0.125 | 0.0908 | -0.0583 | 0.122 | 0.887 | 0.298 | 1.27 | 1.15 (inactive) | 0.221 | -0.179 |
| CCCCC(=C=CC[C@@H](O)c1cccc(OCCO)c1)C[C@@H](O)c1ccccn1 | -0.528 | 0.775 | -0.0771 | 0.702 | 0.0548 | 0.23 | 1.12 | 1.36 (inactive) | 0.381 | -0.0618 |
| CC1CC/C=C\[C@H]2OC34C=CCN(Cc5ccccc5)C(=O)[C@H]3N(C(C)CO)C(=O)[C@@H]4C2C(=O)O1 (stereo not given in full) | -0.504 | -0.33 | -0.138 | 0.0852 | -0.257 | -0.771 | 1.44 | 0.251 (inactive) | -0.021 | -0.0672 |
